# Reference: PubChem BioAssay (NCATS)
# Inconclusive results are not listed. A call without a number means that no potency is given here. The source made the active and inactive calls. Unless noted, the call rests on the fitted dose curve; in most records, active means well fitted curve in the direction sought with a large enough effect; inconclusive means small, poorly fitted or top-dose-only effect, or another doubt; inactive means no such curve, though single readings can be large; an effect the other way counts as inactive or inconclusive.
# Legend:
# [1] = qHTS for differential inhibitors of proliferation of Plasmodium falciparum line 3D7 (AID 1876); further: potency means the concentration at half of the fitted maximal effect
# [2] = qHTS for differential inhibitors of proliferation of Plasmodium falciparum line D10 (AID 1877);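 further: parasites grown with compound for 72 h before DNA staining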; further: potency means the concentration at half of the fitted maximal effect
# [3] = qHTS for differential inhibitors of proliferation of Plasmodium falciparum line W2 (AID 1883); details: Potency: Plasmodium falciparum W2 proliferation inhibition;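 further: parasites grown with compound for 72 h before lysis and staining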; further: potency means the concentration at half of the fitted maximal effect
# [4] = qHTS Assay for Modulators of Human Peripheral Myelin Protein 22 (PMP22) Expression/Activity (AID 1967; active means well fitted curve in the direction sought with a large enough effect in the signal ratio; the % refers to the signal ratio)
# Method in brief: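 Engineered MSC80 cells, Pmp22-promoter green and EF-alpha red luciferase reporters; 24h compound treatment at 37 °C. Concentration-response fits on green, red and ratio signals, each overlap-corrected, with %Activity normalized to untreated wells.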
# [5] = target: Ferritin light chain (Equus caballus) (UniProt P02791); assay: qHTS Validation Assay for Identification of Novel General Anesthetics (AID 2323); further: series mostly up to about 77 µM
# Ferritin light chain (Equus caballus), sequence (P02791 2-175 limits assumed): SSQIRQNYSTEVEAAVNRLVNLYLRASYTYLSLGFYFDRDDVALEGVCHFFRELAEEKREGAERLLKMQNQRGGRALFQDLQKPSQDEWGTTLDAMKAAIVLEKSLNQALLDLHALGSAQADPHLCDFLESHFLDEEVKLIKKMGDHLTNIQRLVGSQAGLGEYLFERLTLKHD
# Method in brief: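 Normalized fluorescence response, scaled between free 1-AMA and 1-AMA/apoferritin complex, fitted to a four-parameter Hill equation for concentration-effect values. Binding mix: 10 uM horse-spleen apoferritin, 50% saturated 1-AMA in PBS; read 380/535 nm after 10 min.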
# [6] = target: RecQ-like DNA helicase BLM (Homo sapiens) (UniProt P54132); assay: qHTS Validation Assay for Inhibitors of Bloom's syndrome helicase (BLM) (AID 2364)
# RecQ-like DNA helicase BLM (Homo sapiens), sequence (P54132 whole entry, looked up): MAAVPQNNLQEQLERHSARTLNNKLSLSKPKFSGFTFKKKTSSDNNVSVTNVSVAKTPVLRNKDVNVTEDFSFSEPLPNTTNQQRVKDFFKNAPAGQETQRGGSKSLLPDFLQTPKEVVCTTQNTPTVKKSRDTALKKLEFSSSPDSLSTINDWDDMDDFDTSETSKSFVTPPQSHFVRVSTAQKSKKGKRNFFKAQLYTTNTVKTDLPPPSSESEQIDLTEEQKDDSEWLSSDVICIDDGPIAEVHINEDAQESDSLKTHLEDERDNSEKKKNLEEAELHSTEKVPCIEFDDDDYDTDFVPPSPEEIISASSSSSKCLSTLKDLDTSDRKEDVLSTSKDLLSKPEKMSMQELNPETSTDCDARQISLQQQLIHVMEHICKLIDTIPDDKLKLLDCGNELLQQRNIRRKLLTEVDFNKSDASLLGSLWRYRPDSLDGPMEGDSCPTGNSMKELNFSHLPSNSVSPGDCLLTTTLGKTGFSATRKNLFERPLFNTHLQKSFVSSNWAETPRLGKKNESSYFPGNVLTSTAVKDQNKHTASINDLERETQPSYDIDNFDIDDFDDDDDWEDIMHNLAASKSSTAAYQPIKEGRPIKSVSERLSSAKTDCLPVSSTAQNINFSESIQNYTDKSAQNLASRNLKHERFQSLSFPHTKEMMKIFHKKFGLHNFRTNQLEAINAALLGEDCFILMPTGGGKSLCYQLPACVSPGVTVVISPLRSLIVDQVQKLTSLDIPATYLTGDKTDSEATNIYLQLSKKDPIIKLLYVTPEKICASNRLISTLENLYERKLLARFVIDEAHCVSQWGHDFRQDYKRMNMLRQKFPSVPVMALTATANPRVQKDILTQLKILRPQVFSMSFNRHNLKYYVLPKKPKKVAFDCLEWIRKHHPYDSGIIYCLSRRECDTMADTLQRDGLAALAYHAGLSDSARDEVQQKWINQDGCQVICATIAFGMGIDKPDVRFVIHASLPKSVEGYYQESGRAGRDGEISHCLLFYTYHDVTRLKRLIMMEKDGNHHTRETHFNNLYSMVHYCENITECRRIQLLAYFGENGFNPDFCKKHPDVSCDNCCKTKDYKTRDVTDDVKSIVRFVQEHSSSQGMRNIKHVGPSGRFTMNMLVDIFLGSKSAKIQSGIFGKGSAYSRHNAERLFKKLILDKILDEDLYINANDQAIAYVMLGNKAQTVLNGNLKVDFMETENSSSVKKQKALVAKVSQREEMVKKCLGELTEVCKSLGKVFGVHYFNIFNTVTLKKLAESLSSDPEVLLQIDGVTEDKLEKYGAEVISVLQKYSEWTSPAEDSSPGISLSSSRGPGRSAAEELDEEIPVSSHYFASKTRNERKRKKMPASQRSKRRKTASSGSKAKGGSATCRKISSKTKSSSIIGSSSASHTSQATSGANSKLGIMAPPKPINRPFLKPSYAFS
# Method in brief: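 50 nM BLM preincubated 15 min at room temperature with compound in pH 8.0 Tris buffer containing 2.5 ug/ml poly(dI-dC); started with 200 nM TAMRA/BHQ-2 forked duplex and 2 mM ATP (final). Unwinding read as TAMRA fluorescence increase, two reads 2 h apart.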
# [7] = Cytometric Cell-Based qHTS for Inhibitors of the mTORC1 Signaling Pathway in MEF (Tsc2-/-, p53-/-) Cells (AID 2660);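 further: Tsc2 and p53 null MEFs carrying empty vector with compound for 24 h; percent of cells above a phospho-rpS6 to PI ratio cutoff in each well; series mostly up to about 38 µM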
# Method in brief: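 Readout: Alexa-488 phospho-rpS6 (Ser235/236) intensity divided by PI intensity, thresholded against 7.5 nM rapamycin wells and reported as % positive cells. PI cell count served as the viability measure. Compound exposure was 24 hrs at 37 degree Celsius.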
# [8] = qHTS for differential inhibitors of proliferation of Plasmodium falciparum line HB3 (AID 1886); details: Potency: Plasmodium falciparum HB3 proliferation inhibition;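 further: parasites grown with compound for 72 h before SYBR Green readout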; further: potency means the concentration at half of the fitted maximal effect
# [9] = qHTS Assay for Identification of Small Molecule Inducers of Hypoxia Response (AID 2120; active means well fitted curve in the direction sought with a large enough effect in the signal ratio, with a control signal flat, not every such curve was filed as active; the % refers to the signal ratio)
# Method in brief: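 ME-180 HRE-bla cells plated in Opti-MEM/0.5% dialyzed FBS, rested 4-5 h, then dosed with compound titrations by pin tool. After 17 h at 37 degrees C, CCF4 dye loaded 2.5 h at RT; 460/530 nm ratio gave %Activity and AC50.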
# [10] = target: ATP-dependent DNA helicase Q1 (Homo sapiens) (UniProt P46063); assay: qHTS Validation Assay for Inhibitors of RecQ-Like Dna Helicase 1 (RECQ1) (AID 2353)
# ATP-dependent DNA helicase Q1 (Homo sapiens), sequence (P46063 whole entry, looked up): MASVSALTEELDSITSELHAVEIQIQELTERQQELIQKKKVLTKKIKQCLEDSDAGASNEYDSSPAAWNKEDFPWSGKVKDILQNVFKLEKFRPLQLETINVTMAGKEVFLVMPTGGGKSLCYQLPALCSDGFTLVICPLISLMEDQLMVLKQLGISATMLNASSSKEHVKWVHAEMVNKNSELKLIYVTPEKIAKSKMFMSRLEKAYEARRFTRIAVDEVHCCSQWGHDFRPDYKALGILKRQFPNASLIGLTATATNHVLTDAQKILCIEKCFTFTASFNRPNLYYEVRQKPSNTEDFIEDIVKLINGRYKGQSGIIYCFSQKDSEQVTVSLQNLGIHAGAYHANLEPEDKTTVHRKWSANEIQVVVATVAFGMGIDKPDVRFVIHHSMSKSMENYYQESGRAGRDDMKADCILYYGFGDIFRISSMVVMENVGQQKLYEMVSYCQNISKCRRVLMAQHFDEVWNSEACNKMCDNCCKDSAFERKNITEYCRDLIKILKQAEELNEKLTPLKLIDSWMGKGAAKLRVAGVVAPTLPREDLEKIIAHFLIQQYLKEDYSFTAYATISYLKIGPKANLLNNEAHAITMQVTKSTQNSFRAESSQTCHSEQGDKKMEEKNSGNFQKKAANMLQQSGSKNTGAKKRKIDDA
# Method in brief: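 50 nM RECQ1T1 preincubated 15 min with compound in Tris pH 8.0 buffer with MgCl2, DTT, Tween-20 and 2.5 ug/ml poly(dI-dC); started with 200 nM TAMRA/BHQ-2 forked duplex and 2 mM ATP. Unwinding read as fluorescence (525/598 nm), two reads 2 h apart.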
smiles,measurement,setting,value
CCCCCCCCCCCCCCCC(=O)NCCO,Potency,[1],12.6 µM (active)
same,Potency,[2],inactive
same,Potency,[3],3.16 µM (active)
same,outcome,[4],inactive
same,outcome,[5],inactive
same,outcome,[6],inactive
same,Potency,[7],inactive
CC(C(O)c1ccc(O)cc1)N1CCC(Cc2ccccc2)CC1 (centres undefined),Potency,[1],4.47 µM (active)
same,Potency,[3],2.82 µM (active)
same,Potency,[8],5.01 µM (active)
same,outcome,[5],inactive
same,outcome,[6],inactive
same,Potency,[7],inactive
CSc1ccc2c(c1)N(CCC1CCCCN1C)c1ccccc1S2 (centres undefined),Potency,[1],8.91 µM (active)
same,Potency,[2],12.6 µM (active)
same,Potency,[3],5.01 µM (active)
same,Potency,[8],8.91 µM (active)
same,outcome,[5],inactive
same,outcome,[6],inactive
C=Cc1c(C)c2cc3[nH]c(cc4nc(cc5nc(cc1[nH]2)C(C)=C5CCC(=O)O)C(CCC(=O)O)=C4C)c(C)c3C=C,Potency,[1],inactive
same,Potency,[2],inactive
same,Potency,[3],inactive
same,Potency,[8],inactive
same,outcome,[4],inactive
same,outcome,[6],inactive
same,Potency,[7],inactive
CC1=C(/C=C/C(C)=C/C=C/C(C)=C/C(=O)O)C(C)(C)CCC1,Potency,[1],inactive
same,Potency,[2],inactive
same,Potency,[3],14.1 µM (active)
same,Potency,[7],inactive
Nc1cc(=O)[nH]c(N)n1,Potency,[1],inactive
same,Potency,[2],inactive
same,Potency,[3],inactive
same,Potency,[8],inactive
same,outcome,[5],inactive
same,Potency,[7],inactive
CC1=C(CC(=O)O)c2cc(F)ccc2/C1=C\c1ccc(S(C)(=O)=O)cc1,Potency,[1],inactive
same,Potency,[2],inactive
same,outcome,[5],inactive
same,outcome,[6],inactive
same,Potency,[7],inactive
CSc1ccc2c(c1)C(N1CCN(C)CC1)Cc1ccccc1S2 (centres undefined),Potency,[1],8.91 µM (active)
same,Potency,[2],12.6 µM (active)
same,Potency,[3],4.47 µM (active)
same,Potency,[8],10 µM (active)
same,outcome,[6],inactive
CC(C)(C)c1onc(OCP(=O)(O)O)c1CC(N)C(=O)O (centres undefined),Potency,[1],inactive
same,Potency,[2],inactive
same,Potency,[8],inactive
same,outcome,[4],inactive
same,outcome,[5],inactive
same,Potency,[7],inactive
C[C@]12CC[C@@H]3c4ccc(O)cc4CC[C@H]3[C@@H]1CCC2=O,Potency,[3],11.2 µM (active)
same,outcome,[5],inactive
same,Potency,[7],inactive
NCCNCCNCCNCCN,outcome,[9],inactive
CN(C)CCC=C1c2ccccc2CCc2ccccc21,outcome,[5],inactive
same,outcome,[6],inactive
same,Potency,[7],inactive
CC(C)C(=O)c1c(C(C)C)nn2ccccc12,Potency,[2],inactive
same,outcome,[5],inactive
same,Potency,[7],inactive
CCCCCCCCCCCCOS(=O)(=O)O,outcome,[9],inactive
C[C@]12C[C@H](O)[C@H]3[C@@H](CCC4=CC(=O)CC[C@@]43C)[C@@H]1CC[C@@H]2C(=O)CO,outcome,[9],inactive
same,Potency,[7],inactive
Oc1cccc(O)c1,outcome,[9],inactive
CC1(C)[C@@H]2CC[C@@]1(C)C(=O)C2,outcome,[9],inactive
[Cl][In]([Cl])[Cl],outcome,[9],inactive
CN(C)CCOC(C)(c1ccccc1)c1ccccn1 (centres undefined),Potency,[3],3.55 µM (active)
same,Potency,[8],inactive
same,outcome,[5],inactive
same,Potency,[7],inactive
COc1ccccc1O,outcome,[9],inactive
COC(=O)C1=C(C)NC(C)=C(C(=O)OC)C1c1ccccc1[N+](=O)[O-],outcome,[5],inactive
NCCNCCNCCN,outcome,[9],inactive
CC12CCC(CC1)C(C)(C)O2,outcome,[9],inactive
NC(=O)c1ncn([C@@H]2O[C@H](CO)[C@@H](O)[C@H]2O)n1,Potency,[2],inactive
same,Potency,[8],inactive
same,outcome,[5],inactive
same,outcome,[6],inactive
same,Potency,[7],inactive
CC(C)NC[C@H](O)c1ccc(O)c(O)c1,Potency,[1],inactive
same,outcome,[5],inactive
same,Potency,[7],inactive
O=C1N=C(O)CN1/N=C/c1ccc(-c2ccc([N+](=O)[O-])cc2)o1,Potency,[1],11.2 µM (active)
same,Potency,[3],7.08 µM (active)
same,Potency,[10],inactive
same,Potency,[7],inactive
CCCn1cnc2c1c(=O)n(CCCCC(C)=O)c(=O)n2C,Potency,[3],12.6 µM (active)
same,outcome,[5],inactive
same,Potency,[7],inactive
Nc1ncnc2c1ncn2[C@@H]1O[C@H](CO)[C@@H](O)[C@H]1O,Potency,[7],inactive
N=c1c[n+](N2CCOCC2)[n-]o1,Potency,[2],inactive
same,Potency,[8],inactive
same,outcome,[4],inactive
same,outcome,[5],inactive
same,outcome,[6],inactive
same,Potency,[7],inactive
CNC(=O)Oc1ccc2c(c1)[C@]1(C)CCN(C)[C@@H]1N2C,outcome,[5],inactive
same,Potency,[10],inactive
same,Potency,[7],inactive
COCCOC(=O)C1=C(C)NC(C)=C(C(=O)OC/C=C/c2ccccc2)C1c1cccc([N+](=O)[O-])c1 (centres undefined),Potency,[7],inactive
CC(C)(C)[C@]1(O)CCN2C[C@H]3c4ccccc4CCc4cccc(c43)[C@@H]2C1,Potency,[7],inactive
O=C1c2c(O)cccc2Cc2cccc(O)c21,outcome,[9],inactive
O=C1O[C@H]([C@@H](O)CO)C(O)=C1O,outcome,[9],inactive
Cc1cc(CC(=O)O)n(C)c1C(=O)c1ccc(Cl)cc1,outcome,[9],inactive
CNCC(O)c1ccc(O)c(O)c1 (centres undefined),Potency,[3],14.1 µM (active)
same,outcome,[5],inactive
same,Potency,[7],inactive
CCN(CC)CCOC(=O)C1(C2CCCCC2)CCCCC1,Potency,[2],15.8 µM (active)
same,Potency,[3],5.62 µM (active)
same,Potency,[8],12.6 µM (active)
same,outcome,[5],inactive
same,outcome,[6],inactive
same,Potency,[7],inactive
CCN(CC)C(C)CN1c2ccccc2Sc2ccccc21 (centres undefined),Potency,[7],inactive
CN(C)CCCN1c2ccccc2CCc2ccccc21,outcome,[5],inactive
same,outcome,[6],inactive
same,Potency,[7],inactive
